# Measurements: PubChem BioAssay AID686978 (National Center for Advancing Translational Sciences (NCATS), 2013)
# Out of some 420,000 compounds screened, about 64,000 (15%) were called active. Not shown: some 27% with an inconclusive outcome. Calls come from the whole dose curve; as a rule, active = well fitted inhibition curve with a large enough effect; inconclusive = small, poorly fitted or top-dose-only effect; inactive = flat fitted curve, though single readings scatter. Not all results are given here. A call without a number means that no potency is given here.
# Experiment: qHTS for Inhibitors of human tyrosyl-DNA phosphodiesterase 1 (TDP1): qHTS in cells in absence of CPT; note: nearly all actives have a fitted effect of over 55% in size
# Conditions: DT40 Tdp1-/- hTDP1 cells, no CPT, ATP luminescence, 48 h; activity change, negative = growth inhibition: at 46.2 µM (top of the series)
# How it was run: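 A cellular qHTS used chicken DT40 cells lacking endogenous Tdp1 but carrying stably transfected human TDP1. Compounds were applied without camptothecin, and cell growth kinetics were judged by ATP-dependent luminescence after ≥48 hr.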
# Potency is the fitted concentration of half-maximal effect.
row,SMILES,Potency
1,Cc1nnc(Nc2ccccc2F)s1,inactive
2,CCCCCn1c(=O)[nH]c2cc(C(=O)NCCCN3CCCCC3C)ccc2c1=O (stereo unspecified),inactive
3,Cn1c(Cc2cccc3ccccc23)nnc1SCC(=O)N1CCN(c2cccc(Cl)c2)CC1,23.1 µM (active)
4,CCOC(=O)/C(=N\Nc1ccccc1[N+](=O)[O-])c1csc(Nc2ccccc2)n1,16.4 µM (active)
5,C/C=C(/C)C(=O)OC1Cc2c(ccc3ccc(=O)oc23)OC1(C)C (stereo unspecified),inactive
6,Cc1ccc(C)n1-c1ccncc1,inactive
7,COc1cc(OC)c(C(=O)NC2CC(C)(C)NC(C)(C)C2)cc1OC,inactive
8,Cc1cc(C)c(S(=O)(=O)c2ccccc2)c(OC(=O)c2c(F)cccc2Cl)n1,inactive
9,CCN(CC(=O)NCc1ccc(Cl)cc1)C(=O)c1c(C)noc1C,inactive
10,O=[N+]([O-])c1cccc(Nc2c3ccccc3nc3ccccc23)c1,16.4 µM (active)
11,COc1ccccc1C(=O)CSc1cccc[n+]1[O-],inactive
12,O=C(CSc1nnc(-c2ccncc2)n1-c1ccc(Cl)cc1)Nc1ccc(C(=O)O)cc1,inactive
13,CN(C)CCCN(C(=O)COc1ccccc1)c1nc2c(Cl)cccc2s1,inactive
14,CC(=O)Nc1ccc(Sc2ccccc2C(=O)N2CCCC2)cn1,inactive
15,CCn1ccnc1CNC(=O)CC1C(=O)NCCN1CCCc1ccccc1 (stereo unspecified),inactive
16,CCOc1ccc(C(=O)Nc2ccc(CN3CCOCC3)cc2)cc1Cl,inactive
17,Cc1ccc(C)c(N2CCN(C(c3ccccc3)c3nnc(-c4ccccc4)o3)CC2)c1 (stereo unspecified),23.1 µM (active)
18,O=C1NC[C@@H](c2ccccc2)OC(=O)[C@H](Cc2ccc(F)cc2)CC/C=C/C[C@H]1CC(=O)N(CCO)Cc1ccccc1,14.6 µM (active)
19,CC1(C(=O)NCc2ccc3c(c2)OCO3)CCN1CCc1ccccc1 (stereo unspecified),inactive
20,CCOc1cc2[nH]c(=O)n(CCC(=O)NCc3ccc(OC)cc3)c(=O)c2cc1OCC,inactive
21,CC(C)n1c(NCc2c[nH]c3ccccc23)nc2ccccc21,13 µM (active)
22,Cc1ccc(Cl)cc1NC(=O)NC1COc2ccccc2C1 (stereo unspecified),inactive
23,CC1CCCN(CCOCCOc2ccccc2-c2ccccc2)C1 (stereo unspecified),23.1 µM (active)

row,SMILES,Potency
1,CCOC(=O)N1CCN(c2c(NCCN3CCN(c4ccccc4F)CC3)c(=O)c2=O)CC1,inactive
2,CN1/C(=C\C=C2\N=C(c3ccc(F)cc3)OC2=O)C(C)(C)c2ccccc21,23.1 µM (active)
3,COc1ccc(Cc2nnc(SCC(=O)Nc3ccc(C)c(C)c3)o2)cc1OC,inactive
4,CCOP1(=O)C=C(C(C)(C)C)OC1c1ccc(F)cc1 (stereo unspecified),inactive
5,COc1cc(/C=N/NC(=O)c2ccc(N3CCCC3=O)cc2)ccc1O,16.4 µM (active)
6,Cc1ccc2nc(COc3cccc(NC(=O)Nc4ccc(C)c(Cl)c4)c3)cc(=O)n2c1,inactive
7,COc1ccc(N(CC(=O)Nc2ccc(F)c(F)c2)S(=O)(=O)c2c(C)[nH]c(=O)[nH]c2=O)cc1,inactive
8,CC1(C)CC(=O)C=C(NCc2ccncc2)C1,inactive
9,Cc1cc2nc(C(F)(F)F)cc(-c3cccs3)n2n1,inactive
10,COc1ccc(C(C)=O)cc1COc1ccc(Cl)c(C)c1,9.2 µM (active)
11,CCN(CC)S(=O)(=O)c1ccc(N2CCOCC2)c(NC(=O)c2ccc(=O)n(C)n2)c1,inactive
12,CC(CN1CCOCC1)OC(=O)c1ccc(Cl)cc1Cl (stereo unspecified),inactive
13,CCOC(=O)C1(C)CCCN(C(=O)c2ccc(F)c(Cl)c2)C1 (stereo unspecified),20.6 µM (active)
14,COCC1CCN(C(=O)C2CCC(=O)N(Cc3cccc(C(F)(F)F)c3)C2)CC1 (stereo unspecified),inactive
15,Cc1cc2c(C)nc(N/N=C/c3ccccc3)nc2o1,inactive
16,CO/N=C(\C(=O)N[C@@H]1C(=O)N2C(C(=O)O)=CCS[C@H]12)c1csc(N)n1,inactive
17,CSCCC(NC(=O)c1ccc(=O)n(C)n1)c1nc2ccccc2[nH]1 (stereo unspecified),inactive
18,COc1ccccc1NC1=NC(c2ccc(Cl)cc2)N=C(N)N1 (stereo unspecified),5.8 µM (active)
19,Cc1ccc(-c2c[n+](=O)c3c(n2[O-])CCC3)cc1,inactive
20,N/C(=N\c1nc2ccccc2o1)NC(=O)C(Cc1ccccc1)N1C(=O)c2ccccc2C1=O (stereo unspecified),inactive
21,c1ccc(CNCc2ccc(CNCc3ccccc3)cc2)cc1,10.3 µM (active)
22,COCCCNC(=S)NNC(=O)C(O)(c1ccccc1)c1ccccc1,inactive
23,Cc1cccc(C(=O)NCCCN2CCCC2=O)c1,inactive

row,SMILES,Potency
1,COc1ccc(CNC(=O)C(NS(=O)(=O)c2cccc3nsnc23)C(C)C)cc1 (stereo unspecified),inactive
2,O=c1cc(CO)oc(C(Nc2cccc(C(F)(F)F)c2)c2ccccn2)c1O (stereo unspecified),inactive
3,CN(C)CCCN1C(=O)CSC1c1ccc([N+](=O)[O-])cc1 (stereo unspecified),inactive
4,CC1COc2ccccc2N1C(=O)c1cccnc1Cl (stereo unspecified),inactive
5,COc1ccc([N+](=O)[O-])cc1NCC(=O)c1ccc(C)cc1,inactive
6,CN(C)/C(=N\OC(=O)c1ccccc1)c1nonc1N,inactive
7,O=S(=O)(c1ccccc1)N1CN(Cc2ccc(F)cc2)c2nc3ccccc3nc21,inactive
8,COC(=O)c1c(C(=O)OC)c(-c2cccc(C)c2)n2c1CS(=O)C2 (stereo unspecified),inactive
9,Fc1ccc(/C=N/Nc2nc(-c3cccnc3)nc3ccccc23)cc1,16.4 µM (active)
10,CC(=O)C1(C)N(O)C(C)(C)C(c2cccs2)=[N+]1[O-] (stereo unspecified),inactive
11,NC(=O)c1nsc(C(=O)N(CCCN2CCOCC2)C(C(=O)NC2CCCCC2)c2ccc(Cl)cc2)c1N (stereo unspecified),inactive
12,Cn1sc(NC(=O)c2ccccc2)nc1=O,inactive
13,COC(=O)c1sc(N)c(C(=O)OC)c1COC(=O)CNS(=O)(=O)c1ccc(C)cc1,inactive
14,COc1ccccc1CNC(=O)[C@@H]1CCCN1C(=O)[C@@H]1Cc2ccccc2CN1C(=O)OC(C)(C)C,16.4 µM (active)
15,COc1ccc(C(=O)COC(=O)CNC(=O)c2cccs2)cc1Br,inactive
16,CCn1c2c(c(=O)n3ncc(C(=O)N4CCN(c5ccccc5)CC4)c13)CN(Cc1ccc(OC)cc1)CC2,16.4 µM (active)
17,CC1Cc2ccccc2N1S(=O)(=O)c1cccc(C(=O)OCC(=O)N2CCOCC2)c1 (stereo unspecified),inactive
18,CN(Cc1ccccc1)C(=O)c1cc2c(=O)n(C)c3ccccc3c2s1,inactive
19,Nc1[nH]c(C(=O)c2ccccc2)c(-c2ccc(Br)cc2)c1C(=O)NC1CC1,inactive
20,Cc1ccc(N(CCC(=O)O)S(=O)(=O)c2cccc(C(F)(F)F)c2)cc1,inactive
21,Clc1ccc(-c2csc(-c3ccncc3)n2)cc1,inactive
22,CCc1nonc1NC(=O)c1oc2ccc(Cl)cc2c1C,inactive
23,COc1ccc(CCNC(=O)c2ccc(CS(=O)(=O)c3ccc(Br)cc3)o2)cc1OC,14.6 µM (active)

row,SMILES,Potency
1,CCN(c1ccccc1)S(=O)(=O)c1ccc(N)cc1,inactive
2,Cn1cc(-c2nc3cncnc3n(-c3ccccc3)c2=O)c2ccccc21,inactive
3,COc1cc2ccccc2cc1C(=O)Nc1ccc(S(=O)(=O)Nc2cc(C)on2)cc1,inactive
4,C/C(=N/OC(=O)c1ccc(Br)cc1)c1ccc(C)cc1,inactive
5,COc1ccc(C(=O)CN(C(=O)c2ccc(Cl)cc2)N2C(=O)c3ccccc3C2=O)cc1,inactive
6,COc1cc2cc(C(=O)N/N=C/c3cccc(OC)c3OC)[nH]c2cc1OC,13 µM (active)
7,Cc1cc(C)n(-c2ccc(NC(=O)C3CCCCN3C(=O)c3cccs3)cc2)n1 (stereo unspecified),inactive
8,COc1ccc(CN2CCN(Cc3cn(C)nc3-c3ccccc3)CC2CCO)c(C)c1C (stereo unspecified),18.4 µM (active)
9,Cc1ccc(N2C(=O)c3ccccc3C2(O)c2ncc[nH]2)cc1 (stereo unspecified),inactive
10,Cc1cc(C)nc(SCC(=O)N(C)C)n1,inactive
11,C/C(=N/NC(=O)CCc1ccccc1)c1ccco1,inactive
12,O=C(CNC(=O)c1ccco1)NNC(=O)c1ccc(Br)cc1,inactive
13,CCC(=O)Nc1nnc(S(=O)(=O)N2CCCc3ccccc32)s1,inactive
14,CCOc1ccc(C(=O)Nc2c3c(nn2-c2ccccc2)CS(=O)(=O)C3)cc1,inactive
15,CCCCCOC(=O)c1ccc(N2C(=O)C3C4C=CC(C4)C3C2=O)cc1 (stereo unspecified),inactive
16,CC(C)=CCC/C(C)=C/CC/C(C)=C/CC/C(C)=C/CO,inactive
17,CCOC(=O)N1CCN(S(=O)(=O)c2ccc(OC)cc2)CC1,inactive
18,Cc1ccc(SCC(=O)c2sc(-c3ccccc3)nc2C)cc1,inactive
19,O=c1c(=O)n(Cc2c(F)cccc2Cl)ccn1Cc1ccccc1,inactive
20,Cc1ccc(NC(=O)CN2CCc3ccccc3C2)cc1,inactive
21,Clc1ccc(-n2nnnc2-c2cnc(-c3ccccn3)nc2-c2cccs2)cc1,5.17 µM (active)
22,COc1ccc(-n2ncc3c2CC(C)(C)CC3NC(=O)CCc2c(C)nn(C)c2C)cc1 (stereo unspecified),inactive
23,CC(=O)N1CCc2ccc(N)cc21,inactive

row,SMILES,Potency
1,O=C(c1ccc(F)cc1)n1cc(C(=S)N2CCOCC2)c2ccccc21,11.6 µM (active)
2,CN(C)C(=O)c1ccc(-c2cncnc2Nc2ccccc2)cc1,inactive
3,COc1ccccc1C(=O)Nc1ccc(OCc2nnc3c4ccccc4c(C)nn23)cc1,13 µM (active)
4,CCC1OC(C2CC2)CC2=C1C(=O)OC(C)(C)O2 (stereo unspecified),inactive
5,CCCCC(=O)Nc1ccc2c(c1)OCCO2,inactive
6,CCCc1nc2c([nH]1)C(c1cccnc1)C(C#N)=C(N)O2 (stereo unspecified),inactive
7,COc1ccccc1-c1cc(C(F)(F)F)nc(S(=O)(=O)CCCC(=O)Nc2cc(C)ccc2O)n1,inactive
8,COCCCNC(=O)CN1CCN(Cc2ccccc2Cl)C1=O,inactive
9,CCOCCCNC(=O)c1ccc(CS(=O)(=O)c2cccc(C(F)(F)F)c2)o1,inactive
10,Cc1c(C(=O)NCCN2C(=O)S/C(=C\c3cccs3)C2=O)cccc1[N+](=O)[O-],inactive
11,CCc1ccccc1NC(=O)Cc1cn(C)c2ccccc12,inactive
12,COc1ccc(CCNC(=O)CN2CCC(n3nnc4cc(F)ccc43)CC2)cc1OC,inactive
13,O=C(Nc1cc(Cl)ccc1N1CCOCC1)c1ccc(N2CCCC2=O)cc1,inactive
14,Cc1cccc(OCC(=O)NC2CC(C)(C)NC(C)(C)C2)c1,inactive
15,Cc1nnc(SCC(=O)Nc2ccc(S(=O)(=O)Nc3ccc(Cl)nn3)cc2)s1,inactive
16,CCCOc1ccc(C(=O)Nc2ccc3oc(-c4cccc(Cl)c4Cl)nc3c2)cc1,7.31 µM (active)
17,C#CCOCCOCCOCCNc1nc(N2CCN(C(=O)[C@H](CCCCN)n3cc([C@@H](N)C(C)CC)nn3)CC2)nc(N2CCN(C(=O)[C@H](Cc3ccc(O)cc3)n3cc([C@@H](N)C(C)CC)nn3)CC2)n1 (stereo partly specified),inactive
18,C=CCOc1ccc(/C=C2\SC(=S)N(CCC(=O)O)C2=O)cc1,inactive
19,CCN(CCn1cccn1)C(=O)CC1C(=O)NCCN1Cc1cccc(OC)c1OC (stereo unspecified),inactive
